Bioassay records from PubChem BioAssay.
Only some compounds are listed: those with a hit (about 12% of all), similar ones and a draw of the others.
BAZ2B inh – BAZ2B (human) inhibition; Potency, µM (titrated, usually from 114 µM), for inactives: top-dose activity change, negative = inhibition, hits mostly inhibitors; actives 4.4% (n = 360,000); Q9UIF8; AlphaScreen BAZ2B-H3K14Ac peptide displacement; further: on the % scale 0 is the no-effect control and ±100 the full control effect; nearly all actives have a fitted effect of over 60% in size
Target sequence (Q9UIF8 whole entry, looked up): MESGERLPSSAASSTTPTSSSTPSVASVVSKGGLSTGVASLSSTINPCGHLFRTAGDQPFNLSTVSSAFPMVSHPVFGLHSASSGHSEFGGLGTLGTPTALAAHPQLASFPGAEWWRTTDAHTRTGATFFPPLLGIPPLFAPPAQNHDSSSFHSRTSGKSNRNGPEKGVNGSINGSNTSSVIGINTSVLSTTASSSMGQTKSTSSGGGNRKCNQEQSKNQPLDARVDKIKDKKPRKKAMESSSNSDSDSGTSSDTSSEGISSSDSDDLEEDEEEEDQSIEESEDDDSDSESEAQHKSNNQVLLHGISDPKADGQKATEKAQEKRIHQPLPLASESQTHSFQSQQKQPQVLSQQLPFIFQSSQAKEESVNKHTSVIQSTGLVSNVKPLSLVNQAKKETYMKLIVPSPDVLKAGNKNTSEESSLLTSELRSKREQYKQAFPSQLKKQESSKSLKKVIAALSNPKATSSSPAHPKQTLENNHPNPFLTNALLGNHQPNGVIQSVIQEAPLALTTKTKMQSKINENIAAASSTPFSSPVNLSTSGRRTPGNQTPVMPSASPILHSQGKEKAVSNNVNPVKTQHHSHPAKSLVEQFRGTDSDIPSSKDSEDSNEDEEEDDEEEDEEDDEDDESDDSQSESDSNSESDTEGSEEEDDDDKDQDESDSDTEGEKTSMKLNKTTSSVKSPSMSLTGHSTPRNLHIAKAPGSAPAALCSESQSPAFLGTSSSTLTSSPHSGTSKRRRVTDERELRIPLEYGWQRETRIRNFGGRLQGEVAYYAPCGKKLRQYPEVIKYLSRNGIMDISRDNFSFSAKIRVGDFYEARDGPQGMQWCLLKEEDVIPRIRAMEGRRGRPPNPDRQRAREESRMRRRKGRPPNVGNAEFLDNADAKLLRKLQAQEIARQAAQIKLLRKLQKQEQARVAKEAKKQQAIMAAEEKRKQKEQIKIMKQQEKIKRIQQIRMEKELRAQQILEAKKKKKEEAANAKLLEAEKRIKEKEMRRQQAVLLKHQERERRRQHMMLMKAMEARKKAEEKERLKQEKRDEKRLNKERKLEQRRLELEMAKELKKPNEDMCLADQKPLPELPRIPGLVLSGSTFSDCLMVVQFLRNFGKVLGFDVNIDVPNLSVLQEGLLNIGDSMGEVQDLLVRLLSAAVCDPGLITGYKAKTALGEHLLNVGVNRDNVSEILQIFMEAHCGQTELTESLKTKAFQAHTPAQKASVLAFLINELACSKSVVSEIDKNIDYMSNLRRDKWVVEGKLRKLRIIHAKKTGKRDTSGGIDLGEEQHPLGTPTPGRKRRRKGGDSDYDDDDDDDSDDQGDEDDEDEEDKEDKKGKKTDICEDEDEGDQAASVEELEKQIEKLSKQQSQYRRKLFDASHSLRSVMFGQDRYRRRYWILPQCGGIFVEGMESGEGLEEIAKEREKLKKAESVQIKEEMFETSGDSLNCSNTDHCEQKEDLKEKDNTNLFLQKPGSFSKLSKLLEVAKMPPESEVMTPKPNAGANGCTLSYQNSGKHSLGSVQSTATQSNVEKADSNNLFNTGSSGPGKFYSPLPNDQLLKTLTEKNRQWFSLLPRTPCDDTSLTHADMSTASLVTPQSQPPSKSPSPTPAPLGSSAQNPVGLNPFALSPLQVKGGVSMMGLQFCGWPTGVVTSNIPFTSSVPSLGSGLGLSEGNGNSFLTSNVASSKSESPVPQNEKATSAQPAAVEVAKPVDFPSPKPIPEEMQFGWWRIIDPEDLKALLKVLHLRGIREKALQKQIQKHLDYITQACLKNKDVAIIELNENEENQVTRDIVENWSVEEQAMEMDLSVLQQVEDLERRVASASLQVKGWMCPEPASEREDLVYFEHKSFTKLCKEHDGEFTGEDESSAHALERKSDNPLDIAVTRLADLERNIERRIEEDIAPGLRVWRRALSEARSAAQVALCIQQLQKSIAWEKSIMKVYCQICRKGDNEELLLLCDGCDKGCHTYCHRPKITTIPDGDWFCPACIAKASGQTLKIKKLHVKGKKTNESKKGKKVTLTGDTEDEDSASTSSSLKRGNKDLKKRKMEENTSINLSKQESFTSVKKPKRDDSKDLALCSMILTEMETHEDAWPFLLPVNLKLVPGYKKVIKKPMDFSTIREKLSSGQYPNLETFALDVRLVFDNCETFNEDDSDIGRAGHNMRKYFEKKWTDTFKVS
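AlphaScreen luminescence quantifies BAZ2B engagement of H3K14Ac peptide; the protein and biotinylated peptide are both at 50 nM final, buffer PBS pH 7.4 with 0.01% Tween-20, all steps at room temperature.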
G9a block – blocks human histone lysine methyltransferase G9a; actives 8.8% (n = 350,000); Potency, µM (highest dose often 102 µM), for the others: at the top dose activity, negative = inhibition, usual class: inhibitors; Q96KQ7; G9a H3K9 monomethylation, AlphaScreen, 2 h; further: on the % scale 0 is the no-effect control and ±100 the full control effect; nearly all actives have a fitted effect of over 75% in size
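Chemiluminescent proximity detection of H3K9 monomethylation, read after 10 min bead incubation in the dark. Reaction: 20 nM G9a, 500 nM biotin-H3K9 peptide, 20 uM SAM cofactor, 2 h, room temperature, following 15 min enzyme-compound preincubation.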
L3MBTL1 inh – inhibitors of human L3MBTL1. Q9Y468. AlphaScreen L3MBTL1–H3K9me1 peptide binding. Potency, µM (doses to about 57.1 µM), inactives show at the top dose activity, negative = inhibition, actives largely listed as inhibitors. actives 0.66% (n = 230,000). AID 485360; further: on the % scale 0 is the no-effect control and ±100 the full control effect; nearly all actives have a fitted effect of over 60% in size
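Read-out is AlphaScreen signal from streptavidin donor and nickel chelate acceptor beads (10 ug/mL final each) bridging L3MBTL1 (50 nM) and biotinylated K9-monomethylated H3(1-15) peptide (75 nM), after 30 min compound exposure at room temperature.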
HP1b chromo inh – inhibitors of HP1-beta chromodomain binding to methylated histone tails; P83916; AlphaScreen HP1-beta / biotin-H3K9me3 peptide binding; Potency, µM (titrated, usually from 114 µM), without a hit: at the top dose activity change, negative = inhibition, actives largely listed as inhibitors; actives 0.56% (n = 390,000); AID 540317; further: nearly all actives have a fitted effect of over 70% in size
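Compound inhibition of the preformed complex between 50 nM HP1-beta and 50 nM biotinylated H3K9me3 peptide was read by AlphaScreen. Buffer was PBS pH 7.4 with 0.01% Tween-20. Incubations ran 30 min at room temperature, with 10 ug/mL donor/acceptor beads.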
Sfp inh – blocks B. subtilis Sfp PPTase activity; Biochemical Sfp PPTase activity, qHTS; Q9F4F7; AID 1490; actives 3.5% (n = 310,000); Potency, µM, without a hit: largest response in the series, negative = inhibition, actives largely listed as inhibitors;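 further: the enzyme is Sfp with the accession as filed and its product quenches rhodamine fluorescence; 0% = enzyme reaction without inhibitor and -100% = no enzyme wells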
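Buffer: 50 mM Hepes-Na pH 7.6, 10 mM MgCl2, 0.01% Nonidet P-40, 0.01% BSA. Enzyme 15 nM, pre-exposed to compound 15 min; substrates then added and fluorescence change tracked over 30 min.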
JMJD2A Tudor inh – inhibitors of human JMJD2A Tudor domain. O75164. AlphaScreen JMJD2A-Tudor / H3K4me3 peptide binding. Potency, µM (highest dose often 114 µM), for the others: top-dose activity change, negative = inhibition, hits mostly inhibitors. actives 4.4% (n = 390,000). AID 504339; further: on the % scale 0 is the no-effect control and ±100 the full control effect; nearly all actives have a fitted effect of over 50% in size
* hit, by the source's call; ? = inconclusive; / = no result given; [ ] = another dose, or the depositor's remark. The call rests on the fitted dose curve; in most records, active means well fitted curve in the direction sought with a large enough effect; inconclusive means small, poorly fitted or top-dose-only effect, or another doubt; inactive means no such curve, though single readings can be large; an effect the other way counts as inactive or inconclusive. Potency means the concentration at half of the fitted maximal effect.

SMILES | BAZ2B inh | G9a block | L3MBTL1 inh | HP1b chromo inh | Sfp inh | JMJD2A Tudor inh
CN(C)c1ccc(C=C2C(=O)NC(=S)NC2=O)cc1[N+](=O)[O-] | ? | 7.1µM* | -29% | ? | -87% | 35µM*
Nc1c(C(=O)NCC2CCCO2)c2nc3ccccc3nc2n1Cc1ccco1 (stereo not drawn) | 9% | -3%[12.7 µM] | 14% | 96% | 4µM* | 32%
Cc1cccc(N2C(=O)NC(=O)/C(=C/c3cc4c(cc3[N+](=O)[O-])OCO4)C2=O)c1 | -28% | 8.9µM* | / | ? | 35µM* | 79µM*
COc1ccc2c(c1)c(=O)c(C(=O)c1ccc(Cl)cc1)cn2CC(=O)Nc1ccc2c(c1)OCCO2 | -1% | 19%[59 µM] | / | 52% | / | -3%
COc1ccc(NC(c2ccccc2F)P(=O)(Oc2ccccc2)Oc2ccccc2)cc1 (stereo not drawn) | ? | ? | ? | ? | 24% | ?
Cc1nc2c(=O)n(C)c(=O)nc-2n(C)n1 | -5% | -18%[59 µM] | 0.11µM* | 17% | -6% | 6%
CCC(C)C(=O)OC1C(O)C2C(CN3CC(C)CCC3[C@]2(C)O)C2C[C@]34O[C@@]5(O)C(OC(=O)C(C)(O)CC)CCC3(C)C5C(OC(C)=O)C(OC(C)=O)C4[C@@]21O (stereo partly drawn) | / | 0%[2.33 µM] | / | / | 3% | /
O=C(N/N=C/c1c(O)n(-c2ccccc2)c(=S)[nH]c1=O)c1ccccc1 | 45µM* | 5% | / | 32% | 19% | 45µM*
NCC1OC(O[C@@H]2[C@H](O)[C@@H](OC3C(O)C(N)CC(N)C3OC3OC(CO)C(O)C(O)C3N)O[C@@H]2CO)C(N)C(O)C1O (stereo partly drawn) | / | 11%[12.7 µM] | / | / | / | /
Cc1cccc(Cc2cnc(NC(=O)c3ccc4c(c3)CC(c3ccccc3)OC4=O)s2)c1 (stereo not drawn) | 1% | 6%[59 µM] | / | 62% | / | 7%
O=C(N/N=C/c1c(O)n(Cc2ccco2)c(=O)[nH]c1=O)c1ccccc1O | ? | ? | / | 7% | 17% | 79µM*
O=C1C=CC(=O)c2c1ccc1c2ccc2ccccc21 | / | 5µM* | / | / | 3.5µM* | /
C[C@H](N)C(=O)N[C@@H](C)C(=O)N[C@@H](Cc1ccccc1)C(=O)CCl | / | 16µM* | / | / | 17% | /
CC(C)C[C@H]1CN([C@@H](CC(C)C)CN2CCCC2CN2C(=S)NC[C@@H]2Cc2ccc(O)cc2)C(=S)N1CC1CCCCCC1 (stereo partly drawn) | / | / | / | 36% | / | ?
CCCCCn1c(NC(=O)c2ccco2)c(C(=O)OCC)c2nc3ccccc3nc21 | 7% | 50µM* | 9% | ? | ? | ?
CC(C)(C)NS(=O)(=O)c1ccc(OCC(=O)N2CCN(Cc3ccccc3)CC2)cc1 | -17% | -25% | -4% | 1% | 15% | -14%
CC[C@@]1(C(=O)OC)N[C@H](CN(C)C(=O)Nc2ccc(F)cc2)[C@@H]2C(=O)N(Cc3ccccc3)C(=O)[C@@H]21 | / | / | 5% | 65% | / | -18%
O=C(CNC1CCCCC1)N1CCC2(CC1)OCCO2 | ? | 35µM* | / | ? | -6% | 3.2µM*
Cc1ccc(NC(=O)Cn2cc(C(=O)c3ccccc3)c3ccccc32)cc1 | -20% | -8%[59 µM] | / | 38% | / | 40µM*
Cc1n[nH]c(C)c1CCCCOc1ccc([N+](=O)[O-])cc1 | -20% | 50µM* | 2% | 18% | 6% | -15%
Cn1c(N)c(Sc2ccccc2[N+](=O)[O-])c(=O)n(C)c1=O | -2% | 45µM* | / | 5% | -13% | -5%
COc1cccc(C(=O)c2cn(CC(=O)Nc3cc(Cl)c(OC)cc3OC)c3nc(C)ccc3c2=O)c1 | 5% | 8%[59 µM] | / | 79% | / | -15%
Cn1c(O)c(/C=C2\C=Nc3ccc(Br)cc32)c(=O)n(C)c1=O | -5% | 18% | / | 58% | -15% | 1%
COc1cc2c(c(OC)c1OC)-c1ccc(O)cc1C(NC(C)=O)CC2 (stereo not drawn) | / | / | / | 30% | / | -3%
COc1cc2c(cc1O)C(CCc1ccc(Cl)cc1)N(C)CC2 (stereo not drawn) | / | / | / | / | 8% | /
CC(=O)CC(c1ccccc1)c1c(O)c2cccc(O)c2oc1=O (stereo not drawn) | / | / | / | / | -8% | /
O=C(O)CCC1NCC2CC1CN1CCCCC21 (stereo not drawn) | / | / | / | / | -10% | /
C[C@@]12CCC(=O)C=C1C=C[C@H]1[C@H]3CC[C@](O)(CCC(=O)O)[C@]3(C)CC[C@@H]12 | / | 8%[21.5 µM] | / | / | 21% | /
C=CCN1C(=O)/C(=C/c2cc(C)n(-c3ccccn3)c2C)C(=O)NC1=S | -5% | ? | -6% | 26% | ? | -19%
